Measurements published in PubChem BioAssay (NCI).
Several values for one entry are separate records, joined by “and”; a condition that tells them apart may be missing. Identical values can stand only once. About 83,000 compounds went through this panel and 20% of them were active in at least one assay; those are over-represented in the sample as a whole.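 Treatment: one concentration, 48 hours, 96-well format. Scoring: percent growth, with anything below 10 considered active.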 Activity calls are given as the source filed them.

Experiments:
Assay in all cases: NCI-60 one-dose screen, 48 h (100 = growth as untreated, 0 = no growth, -100 = all killed)
Conditions in all cases: 10 µM unless noted
SR leukemia = test system: SR leukemia
RPMI-8226 leukemia = test system: RPMI-8226 leukemia
OVCAR-8 ovarian = test system: OVCAR-8 ovarian
OVCAR-5 ovarian = test system: OVCAR-5 ovarian
OVCAR-4 ovarian = test system: OVCAR-4 ovarian
SK-OV-3 ovarian = test system: SK-OV-3 ovarian
IGROV1 ovarian = test system: IGROV1 ovarian
OVCAR-3 ovarian = test system: OVCAR-3 ovarian
HS 578T breast = test system: HS 578T breast
NCI/ADR-RES ovarian = test system: NCI/ADR-RES ovarian

SMILES | growth (SR leukemia) | growth (RPMI-8226 leukemia) | growth (OVCAR-8 ovarian) | growth (OVCAR-5 ovarian) | growth (OVCAR-4 ovarian) | growth (SK-OV-3 ovarian) | growth (IGROV1 ovarian) | growth (OVCAR-3 ovarian) | growth (HS 578T breast) | growth (NCI/ADR-RES ovarian)
CCCNNC(=O)/C=C/c1ccc(CNCCc2c(C)[nH]c3ccccc23)cc1 | 20.1% [2.5 µM] (inactive) | 16.3% [2.5 µM] (inactive) | 10.8% [2.5 µM] (inactive) | 1.96% [2.5 µM] (active) | 41.6% [2.5 µM] (inactive) | 0.0389% [2.5 µM] (active) | 9.05% [2.5 µM] (active) | 19.8% [2.5 µM] (inactive) | 35.3% [2.5 µM] (inactive) | 50% [2.5 µM] (inactive)
CN1CCN(c2ccc(/C=C/C(=O)c3ccc(O)cc3)cc2)CC1 | 101% (inactive) | 102% (inactive) | 95.9% (inactive) | 98.1% (inactive) | 89.5% (inactive) | 105% (inactive) | 105% (inactive) | 106% (inactive) | 95.7% (inactive) | 99.9% (inactive)
COc1ccc(/C(C)=C(\c2ccc(OCCN3CCCCCC3)cc2)c2ccc(OC(=O)C3CCCCC3)cc2)cc1 | -20.1% (active) | -55.1% (active) | -47.3% (active) | -24.7% (active) | -28.4% (active) | -70.9% (active) | -49% (active) | -86.9% (active) | -38.3% (active) | -65.2% (active)
CCN1C(=S)N(CC)C2C1NC(=S)N2/N=C/C=C/c1ccccc1 (stereo not given) | 20% (inactive) | 41.4% (inactive) | 41.6% (inactive) | 54.5% (inactive) | 61% (inactive) | 35.5% (inactive) | 37.9% (inactive) | 3.77% (active) | 12.1% (inactive) | 15.4% (inactive)
Nc1ccccc1SC(CC(=O)c1ccccc1)c1ccc([N+](=O)[O-])cc1 (stereo not given) | 13.4% (inactive) and 2.29% (active) | -1.33% (active) and -0.234% (active) | 95.5% (inactive) and 95.8% (inactive) | 118% (inactive) and 114% (inactive) | 93.8% (inactive) and 87.8% (inactive) | 108% (inactive) and 95% (inactive) | 117% (inactive) and 76.1% (inactive) | 105% (inactive) and 63.8% (inactive) | 103% (inactive) and 105% (inactive) | 98.2% (inactive) and 91.9% (inactive)
COC1=CC(=O)C(OC)=C(O)C1=O | 107% (inactive) | 110% (inactive) | 103% (inactive) | 95.2% (inactive) | 90.8% (inactive) | 91% (inactive) | 103% (inactive) | 105% (inactive) | 113% (inactive) | 101% (inactive)
CCN1CCN(CC(=O)Nc2nc3ccc(NCc4ccc(C)cc4)cc3s2)CC1 | 7.22% (active) | 48.8% (inactive) | 85.9% (inactive) | 80.5% (inactive) | 75% (inactive) | 91.5% (inactive) | 91.4% (inactive) | 70.3% (inactive) | 84.9% (inactive) | 81.8% (inactive)
O=C(Nc1ccccc1C(=O)N/N=C(\c1ccccc1)c1ccccn1)c1ccccc1 | 4.3% (active) | 20.8% (inactive) | 13.2% (inactive) | 31.9% (inactive) | 12.7% (inactive) | 10.7% (inactive) | 20.9% (inactive) | 28% (inactive) | 65.2% (inactive) | 9.54% (active)
C=C1CCC2C3(C)COC(c4ccc(NC(C)=O)cc4)OC3CCC2(C)C1C/C=C1/C(=O)OCC1O (stereo not given) | 25.2% (inactive) | 6.14% (active) | 44.7% (inactive) | 74.9% (inactive) | 23.7% (inactive) | 79.6% (inactive) | 84.4% (inactive) | 76.2% (inactive) | 54% (inactive) | 36.1% (inactive)
N=C1/C(=C2\NC3C=CC=CC3S2)C(c2ccc(Cl)cc2)C2C(=O)N(c3ccccc3)C(=S)N12 (stereo not given) | 105% (inactive) | 103% (inactive) | 99.1% (inactive) | 106% (inactive) | 101% (inactive) | 105% (inactive) | 92.8% (inactive) | 106% (inactive) | 99.2% (inactive) | 95.8% (inactive)
CN1C(=O)/C(=C/c2ccc(C(=O)Nc3ncc(Cc4ccccc4Cl)s3)cc2)SC1=S | 35.7% (inactive) | 73.3% (inactive) | 79.3% (inactive) | 70.5% (inactive) | 69.6% (inactive) | 80.5% (inactive) | 78.8% (inactive) | 93.3% (inactive) | 65.8% (inactive) | 71.6% (inactive)
COc1ccc(C2=C(CN)C(O)NC(=NCC(=O)c3ccc4ccccc4c3)N2)cc1 (stereo not given) | 99.4% (inactive) | 119% (inactive) | 98.8% (inactive) | 99.8% (inactive) | 107% (inactive) | 89.4% (inactive) | 102% (inactive) | 99.9% (inactive) | 116% (inactive) | 103% (inactive)
CC(=O)c1nn(-c2ccccc2)/c(=N/N=Cc2cn(-c3ccccc3)nc2-c2cc3ccccc3oc2=O)s1 | 88.1% (inactive) | 102% (inactive) | 103% (inactive) | 106% (inactive) | 104% (inactive) | 106% (inactive) | 107% (inactive) | 116% (inactive) | 115% (inactive) | 107% (inactive)
CC1=C2[C@@H](CC1)[C@]1(C)O[C@@](C(C)C)(C[C@H]1OC(=O)CO)[C@H]2OC(=O)C1CC1c1ccccc1 (stereo not given in full) | 82% (inactive) | 88.8% (inactive) | 65.6% (inactive) | 78.2% (inactive) | 102% (inactive) | 108% (inactive) | 87.5% (inactive) | 96.5% (inactive) | -2.94% (active) | 69% (inactive)
COC(=O)c1nc(-c2ccc(C)cc2)oc1S(=O)(=O)c1ccc(Cl)cc1 | -15.7% (active) | 81.2% (inactive) | 94.2% (inactive) | 96.3% (inactive) | 100% (inactive) | 97.4% (inactive) | 89.3% (inactive) | 107% (inactive) | 105% (inactive) | 105% (inactive)
COc1cc(C(=O)c2ccccc2C(=O)O)c(OC)c2c1CCCC2 | 67.3% (inactive) and 94.9% (inactive) | 108% (inactive) and 93.7% (inactive) | 104% (inactive) and 101% (inactive) | 112% (inactive) and 106% (inactive) | 99.3% (inactive) and 98.9% (inactive) | 113% (inactive) and 106% (inactive) | 127% (inactive) and 105% (inactive) | 93.3% (inactive) and 105% (inactive) | 103% (inactive) and 112% (inactive) | 103% (inactive) and 104% (inactive)
Cc1nc2sc(C(=O)Nc3cccc4ccccc34)c(N)c2cc1C(=O)/C=C/c1ccccc1 | 13.2% (inactive) | -27% (active) | -13.9% (active) | 13.6% (inactive) | 34.6% (inactive) | 27.1% (inactive) | 4.15% (active) | -67.8% (active) | 16.1% (inactive) | -11.3% (active)
CSc1nnc(-c2cc3c([nH]c4ccccc43)c(-c3cccc(O)c3)n2)n1-c1ccc(C)cc1 | 5.99% (active) | 19.3% (inactive) | 34.8% (inactive) | 72.6% (inactive) | 54.1% (inactive) | 42% (inactive) | 51% (inactive) | 1.33% (active) | 37.3% (inactive) | 43.1% (inactive)
COc1cc(-c2[nH]ncc2Nc2ccc(Cl)cc2)cc(OC)c1OC | 67.7% (inactive) | 21.1% (inactive) | 67.5% (inactive) | 75.7% (inactive) | 71.6% (inactive) | 64.3% (inactive) | 69.8% (inactive) | 86.1% (inactive) | 66% (inactive) | 61.7% (inactive)
COc1cc2ncnc(Nc3ccc(F)c(Cl)c3)c2cc1OCC(=O)N1CCCCC1 | 74.6% (inactive) | 81.9% (inactive) | 89.2% (inactive) | 67% (inactive) | 71.7% (inactive) | 21.3% (inactive) | 42.8% (inactive) | 73.2% (inactive) | 94.4% (inactive) | 62.1% (inactive)
Cc1ccc2c(c1)C(C)Cc1c(ncnc1-n1cnc3cc(C)ccc31)N2C (stereo not given) | 1.44% (active) | -0.691% (active) | 0.0907% (active) | 79% (inactive) | 61.7% (inactive) | 5.86% (active) | 21.9% (inactive) | 20.2% (inactive) | 31.6% (inactive) | 5.12% (active)
CCCCC#Cc1c(/C=C(\CCCC)SCC)n(C)c(=O)[nH]c1=O | 93.4% (inactive) | 85.5% (inactive) | 76.8% (inactive) | 99.3% (inactive) | 90.7% (inactive) | 106% (inactive) | 73.6% (inactive) | 88.5% (inactive) | 95.9% (inactive) | 95.6% (inactive)
O=c1ccc2nc(-c3ccccn3)nn(-c3ccccc3)c-2c1 | 5.21% (active) | 50.3% (inactive) | 87.1% (inactive) | 109% (inactive) | 81.8% (inactive) | 84.9% (inactive) | 87.9% (inactive) | -21.9% (active) | 93.9% (inactive) | 98% (inactive)
COc1ccc(-c2ccc(-c3ccc(C(=N)N)cn3)o2)cc1Cl | -28.3% (active) | -35.5% (active) | 12.3% (inactive) | 68.6% (inactive) | 38.8% (inactive) | 84.8% (inactive) | 68.7% (inactive) | -13.2% (active) | 59.1% (inactive) | 82.8% (inactive)
